Reference: PubChem BioAssay (NCI)
This is part of a sample that, as a whole, favours compounds with a hit. Of some 83,000 tested, about 20% had one in any assay.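 Step 1: grow cells in 96-well plates. Step 2: add test compound at a single concentration. Step 3: incubate 48 h. Step 4: record percent growth.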 The source made the active and inactive calls. The calls were made as follows: active = growth percent below 10; inactive = the rest.

Experiments:
Assay in all cases: NCI-60 one-dose screen, 48 h (100 = growth as untreated, 0 = no growth, -100 = all killed)
Conditions in all cases: 10 µM unless noted
[1] = system: DU-145 prostate
[2] = system: K-562 leukemia
[3] = system: MALME-3M melanoma
[4] = system: MDA-MB-231 breast
[5] = system: RXF 393 renal
[6] = system: SF-268 CNS
[7] = system: SF-295 CNS
[8] = system: SF-539 CNS
[9] = system: UACC-257 melanoma
[10] = system: M14 melanoma

Measured: growth

O=C1OC(Cc2ccccc2)C1c1ccccc1 (stereo not given)
inactive: [1] 110% | [2] 108% | [3] 106% | [4] 102% | [5] 120% | [6] 97.9% | [7] 98.2% | [8] 102% | [9] 93.9% | [10] 104%

COC(=O)C1=C(C(=O)ON)C2C=CC1(C(Cc1ccccc1)Nc1ccccc1)O2 (stereo not given)
active: [2] -1.55% | [3] -74%
inactive: [1] 73.9% | [4] 103% | [5] 92.1% | [6] 95% | [7] 103% | [8] 90% | [9] 87.8% | [10] 76.3%

CCCCCC(=O)Oc1ccc(/C(=C(/C)Cc2ccc(OC)cc2)c2ccc(OCCCN(C)C)cc2)cc1
active: [2] 6.07%
inactive: [1] 90.4% | [3] 74.9% | [4] 66.1% | [5] 61.6% | [6] 70.1% | [7] 32.4% | [8] 66.8% | [9] 75.9% | [10] 36.3%

CCOC(=O)CCN(CC(C)C)C(=S)Nc1ccccc1
inactive: [1] 108% | [2] 103% | [3] 102% | [4] 106% | [5] 122% | [6] 104% | [7] 101% | [8] 100% | [9] 102% | [10] 99%

O=[N+]([O-])c1ccc(NC(=S)N/N=C/c2cc3ccccc3n3nnnc23)cc1
active: [8] 9.9%
inactive: [1] 64.1% | [2] 12.5% | [3] 71.9% | [4] 61.2% | [5] 30.1% | [6] 38.3% | [7] 18.9% | [9] 90.2% | [10] 75.5%

O=C(CCN1CCCC1)Nc1ccc2c(Nc3ccc(F)cc3)c3ccccc3nc2c1
inactive: [6] 16.3% | [7] 15.2%
active: [1] -46% | [2] 0.179% | [3] -90.1% | [4] -17.2% | [5] 7.89% | [8] -74.5% | [9] -57.1% | [10] -80.7%

COc1cc(/C=N/O)nc(-c2ccccn2)c1
inactive: [1] 24.7% | [2] 11.6% | [4] 26.5% | [5] 21.2% | [7] 14.8%
active: [3] 6.48% | [6] 6.74% | [8] 4.89% | [9] 5.15% | [10] 6.86%

Cc1nn(-c2ccccc2)c(Oc2c(Cl)cccc2Cl)c1/C=N/N=c1\sc2ccccc2n1C
inactive: [1] 67.7% | [2] 28.3% | [3] 81.6% | [4] 51.3% | [5] 54.7% | [6] 52.2% | [7] 54.3% | [8] 49.9% | [9] 71.3% | [10] 60.8%

NC(=O)Nc1ccc(-n2cnc3cc(-c4ccc(O)cc4)ccc32)cc1
inactive: [1] 107% | [2] 89.3% | [3] 98.4% | [4] 107% | [5] 123% | [6] 96.3% | [7] 97.4% | [8] 67.2% | [9] 112% | [10] 91.6%

Cc1ccc(-n2cc(-c3ccccc3)c3c2N=NN2CCN=C32)cc1
inactive: [1] 113% | [2] 87% | [3] 104% | [4] 85.9% | [5] 109% | [6] 96.8% | [7] 96.5% | [8] 101% | [9] 113% | [10] 104%

Cc1cc2c(C(=O)NCC#N)cccc2n1-c1nc2c(c(NCc3ccccc3)n1)CCCC2
active: [1] 2.51% | [2] 1.31% | [3] -72.1% | [4] -78.9% | [5] -68.9% | [6] -35.1% | [7] -76.2% | [8] -24.5% | [9] -36.4% | [10] -45%

COc1ccc(CC(C)=C(c2ccc(OCCN3CCCCCC3)cc2)c2ccc(OCCN3CCCCCC3)cc2)cc1
active: [1] -96.2% | [2] -55.4% | [3] -91.9% | [4] -98.2% | [5] -82.1% | [6] -81.2% | [7] -93.3% | [8] -95.8% | [9] -76.3% | [10] -67.3%

CCOc1ccc(/C=N/Nc2cc(C)nc3ccc(Br)cc23)cc1
inactive: [1] 94.2% | [2] 20.2% | [3] 102% | [4] 68.5% | [5] 85.8% | [6] 99.7% | [7] 82.7% | [8] 102% | [9] 96% | [10] 94%

O=C(Nc1ccc(F)cc1)Nc1ccc(NC(=O)c2cc(Cl)nc3ccccc23)cc1
inactive: [1] 57% | [2] 58.5% | [3] 53.7% | [4] 45.9% | [5] 86.9% | [6] 68.1% | [7] 64.6% | [8] 35.6% | [9] 79.8% | [10] 74.3%

CCC(CC)NCC(C)(C)O
inactive: [1] 106% | [2] 102% | [3] 113% | [4] 102% | [5] 117% | [6] 109% | [7] 103% | [8] 111% | [9] 106% | [10] 97%

CCOC(=O)Oc1c(OC)cc(C(=O)c2ccc(OC)c(OC(=O)CCl)c2OC)cc1OC
inactive: [1] 12.5% | [2] 10.4% | [3] 50.8% | [4] 33% | [6] 43.8% | [7] 20.7% | [9] 48.5%
active: [5] -17.9% | [8] -16.9% | [10] -15%

O=S(=O)(NCCNc1nccc(-c2c(-c3cccc(O)c3)nc3occn23)n1)c1ccccc1
inactive: [1] 97.7% | [2] 68.4% | [4] 66.5% | [5] 90.3% | [6] 85.3% | [7] 96.6% | [8] 105% | [9] 17.7% | [10] 29.4%
active: [3] 2.3%

O=C(CSc1nc2sc3c(c2c(=O)n1-c1ccc(Cl)cc1)CCCC3)Nc1nc(-c2cccc(Br)c2)cs1
inactive: [1] 68.5% | [2] 95.8% | [3] 95.3% | [4] 80.7% | [5] 99.5% | [6] 69.6% | [7] 42.4% | [8] 97.3% | [9] 99.3% | [10] 76.6%

Cc1ccc(S(=O)(=O)NNC(=O)/C(=C\c2ccc(Cl)cc2)c2nc3ccccc3s2)cc1
inactive: [1] 101% | [2] 84% | [3] 98.6% | [4] 95.6% | [5] 101% | [6] 91.9% | [7] 103% | [8] 104% | [9] 98% | [10] 86%

N=C(N)c1ccc(OCCCCCCCCCCOc2ccc(C(=N)N)cc2)cc1
active: [1] -96.6% | [2] -67.5% | [3] -81.8% | [4] -91.7% | [5] -82.8% | [6] -81.3% | [7] -82.4% | [8] -87% | [9] -69.7% | [10] -85.6%

Cn1c2ccccc2c2c3c(c4c5ccccc5n(C)c4c21)C(=O)OC3
inactive: [1] 104% | [2] 94.2% | [3] 109% | [4] 76.2% | [5] 101% | [6] 91.1% | [7] 107% | [8] 96.6% | [9] 109% | [10] 103%

O=[N+]([O-])c1cc(Br)c2cccc3c2c1CC3
inactive: [1] 112% | [2] 100% | [3] 120% | [4] 87.1% | [5] 110% | [6] 109% | [7] 116% | [8] 103% | [9] 106% | [10] 104%

CC(=O)CCC(=O)OCc1cc(=O)c(O)co1
inactive: [1] 102% | [2] 102% | [3] 95.5% | [4] 110% | [5] 113% | [6] 97.7% | [7] 103% | [8] 110% | [9] 99.7% | [10] 99.4%

CC(Sc1nc2sc3c(c2c(=O)n1-c1ccc(Cl)cc1)CCCC3)C(=O)Nc1nc(-c2ccc(Br)cc2)cs1 (stereo not given)
inactive: [1] 105% | [2] 96.5% | [3] 95.2% | [4] 89.1% | [5] 101% | [6] 93.5% | [7] 100% | [8] 107% | [9] 93% | [10] 94%

C=CCN1C(=O)/C(=C/C(=O)OC)S/C1=N\NC(=O)c1cc2ccc1/C=C\c1ccc(cc1)/C=C\2
inactive: [1] 106% | [2] 51.9% | [3] 92.4% | [4] 97.7% | [5] 94.8% | [6] 103% | [7] 93.6% | [8] 99.7% | [9] 91.1% | [10] 78.9%

COc1cc2c(=O)n(CCCN(C)C)c3c4cc5c(cc4ccc3c2cc1OC)OCO5
inactive: [1] 63.5% | [2] 56.3% | [3] 67.8% | [4] 67% | [5] 45.3% | [6] 50.4% | [7] 42.5% | [8] 46.2% | [9] 93.1% | [10] 66.6%

CCCCCN1C=C/C(=C\C(=O)N2CCCc3ccccc32)c2ccccc21
inactive: [1] 94.1% | [2] 54.1% | [3] 86% | [4] 97% | [5] 99.5% | [6] 87.2% | [7] 85.7% | [8] 97.2% | [9] 89.8% | [10] 100%
